Source: PubChem BioAssay AID686978 (National Center for Advancing Translational Sciences (NCATS), 2013)
The campaign covered roughly 420,000 compounds. About 64,000 (15%) were called active. About 27% were inconclusive and are not listed. Only a sample is shown. A number with no mark means an inactive call. The call rests on the fitted dose curve; in most records, active means well fitted inhibition curve with a large enough effect; inconclusive means small, poorly fitted or top-dose-only effect; inactive means flat fitted curve, though single readings scatter.

Test: qHTS for Inhibitors of human tyrosyl-DNA phosphodiesterase 1 (TDP1): qHTS in cells in absence of CPT; further: nearly all actives have a fitted effect of over 55% in size
Details: DT40 Tdp1-/- hTDP1 cells, no CPT, ATP luminescence, 48 h; activity change, negative = growth inhibition: at 46.2 µM (top of the series)
In short: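 Chicken DT40 Tdp1-/- cells complemented with human TDP1, screened without camptothecin (DMSO vehicle only), 400 cells/well. Compounds pin-transferred, cells incubated at 37 °C for at least 48 hr. Growth read as ATP-dependent luminescence (CellTiter-Glo, 30 min at RT).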
On the % scale 0 is the no-effect control and ±100 the full control effect; potency means the concentration at half of the fitted maximal effect.

Row | Structure (SMILES) | activity change, negative = growth inhibition [%] | Potency
1 | C/C(=N\NC(=O)c1ccccc1F)c1ccccn1 | – | 0.517 µM (active)
2 | Cn1nc(C(F)(F)F)c(-c2ccc(F)cc2)c1NC(=O)CSCC(=O)O | 4.22 | –
3 | Cc1ccccc1S(=O)(=O)N1[C@@H](c2cccc(Cl)c2)C(C(=O)O)=CC[C@H]1c1ccc(Cl)cc1 | -5.82 | –
4 | COc1ccc(C(=O)Nc2cccnc2)cc1C(=O)Nc1cccnc1 | -5.19 | –
5 | Cc1cccc(C)c1NC(=O)C(Cl)C(=O)c1ccccc1 (centres undefined) | – | 7.31 µM (active)
6 | C=CCNC(=O)c1cc2nc(C3CC3)cc(C(F)F)n2n1 | 16.9 | –
7 | Cn1cc(-c2nc3cncnc3n(-c3ccccc3)c2=O)c2ccccc21 | -24.1 | –
8 | c1ccc(-c2csc(N3CCc4ccccc4C3)n2)cc1 | -1.48 | –
9 | COCCn1c(SCC(=O)Nc2nc(C)cs2)nnc1C(C)C | -9.21 | –
10 | CCn1c(SCC(=O)Nc2cccc(F)c2)nnc1-c1cc2cc(Br)ccc2o1 | -17.3 | –
11 | COc1cccc(N(CC(=O)NC2CCCC2)C(=O)CCCC(=O)Nc2ccccn2)c1 | -2.2 | –
12 | CC(OC(=O)c1ccc(-n2cnnn2)cc1)C(=O)NCc1ccccc1 (centres undefined) | -20.2 | –
13 | COc1ccc(Cl)cc1NC(=O)c1oc(C)nc1C | -4.86 | –
14 | CCOC1=C2[C@H]([C@H]3C(=O)N(c4ccccc4)C(=O)[C@H]3C1)[C@@H](c1ccccc1)N(S(=O)(=O)c1ccc(C)cc1)[C@H]2c1ccccc1 | -12.7 | –
15 | Cc1ccc(/C=N/NC(=O)CN2CCN(Cc3ccccc3)CC2)s1 | -20.3 | –
16 | COc1ccc(C(=O)N[C@H](C(=O)NCc2ccccc2)C(C)C)cc1 | -23.7 | –
17 | SCc1nc2ccc(Cl)cc2[nH]1 | – | 3.98 µM (active)
18 | COC(=O)c1cc(NC(=O)CCS(=O)(=O)c2cc(Br)cc3c2N(C(=O)C2CC2)CC3)cc(C(=O)OC)c1 | -14.6 | –
19 | COC(=O)c1c(NC(=O)c2ccc(Cl)c(Cl)c2)sc2c1CCCC2 | -2.84 | –
20 | CCn1ccnc1CN1CCCC(C(=O)c2ccc3c4c(cccc24)CC3)C1 (centres undefined) | – | 4.61 µM (active)
21 | CCN(CC(=O)Nc1c(F)cccc1F)C(=O)c1cnc(C)cn1 | 2.58 | –
22 | Cc1cc(N2CCN(c3ccc(F)cc3)CC2)n2ncnc2n1 | – | 16.4 µM (active)
23 | COc1ccc(-n2cnnc2SCC(=O)Nc2cccc(S(N)(=O)=O)c2)cc1 | 4.46 | –
24 | CN(NC(=O)c1ccccc1F)c1nc(C(F)(F)F)nc2ccccc12 | – | 0.206 µM (active)
25 | O=C(OCC(=O)N1CCN(C(=O)c2ccco2)CC1)c1cccc(O)c1 | 3.71 | –

Row | Structure (SMILES) | activity change, negative = growth inhibition [%] | Potency
26 | COC(=O)c1cc(Oc2ccc(S(=O)(=O)N3CCOCC3)cc2[N+](=O)[O-])cc(C(=O)OC)c1 | -27.7 | –
27 | Cc1cc(C)c2oc(C(=O)Nc3ccc(S(=O)(=O)Nc4nccc(C)n4)cc3)cc(=O)c2c1 | -26 | –
28 | CCN1C(=O)C(=O)N(CC(=O)Nc2cc(C)ccc2C)C1=O | 1.3 | –
29 | CCn1c(CSc2ncccn2)nnc1SCC(=O)N1c2ccccc2CC1C (centres undefined) | -7.77 | –
30 | CN(CC(=O)Nc1ccccc1[N+](=O)[O-])Cc1ccc(Br)cc1 | -15.4 | –
31 | CCCS(=O)(=O)c1c(Nc2ccccc2C)sc(C(=O)c2ccccc2)c1N | – | 16.4 µM (active)
32 | COc1ccc(NC(=O)CSc2nc(SC)ns2)c(OC)c1 | -27.9 | –
33 | COc1ccc(CNC(=O)c2ccc(NC(=O)N3CC4CCCN4c4ccccc43)cc2)cc1 (centres undefined) | – | 20.6 µM (active)
34 | Cn1cccc1C(=O)N1CCC2(CC1)CN(c1cccc(-c3ccccc3)c1)C2 | – | 16.4 µM (active)
35 | CCOc1cccc2cc(C(=O)OCC(=O)Nc3c(C)cccc3CC)c(=O)oc12 | -14.4 | –
36 | Cn1cc(S(=O)(=O)N2CCN(c3ccc(F)cc3)CC2)c(=O)n(C)c1=O | -26.6 | –
37 | CCOc1ccc(S(=O)(=O)N2CCN(C(=O)c3oc4ccccc4c3C)CC2)cc1 | -29.3 | –
38 | Cc1cccc(-c2cc(=O)c3cc(C)ccc3o2)c1 | -2.27 | –
39 | O=C(NCc1ccc2c(c1)OCO2)c1cc(F)c(F)cc1Cl | 6.94 | –
40 | O=C(CCNS(=O)(=O)c1ccc(Br)cc1)NCC1CCCO1 (centres undefined) | -5.69 | –
41 | CCOc1ccccc1NC(=O)Cn1c(=O)n(Cc2ccccc2)c(=O)c2c(C)c(C(=O)N(C)C)sc21 | 1.44 | –
42 | COc1cccc(C(=O)Nc2ccc3nc4n(c(=O)c3c2)CCCCC4)c1 | – | 20.6 µM (active)
43 | Cc1cccc(CC2(O)C(=O)Nc3ccccc32)n1 (centres undefined) | -14.3 | –
44 | COc1ccc(CCNC(=O)COC(=O)c2ncc(Cl)c(Cl)c2Cl)cc1OC | 3.75 | –
45 | O=C(COc1ccccc1)OCc1cc(=O)n2nc(-c3cccs3)sc2n1 | -13.5 | –
46 | Cc1occc(=O)c1OCc1ccc(F)cc1 | 5.6 | –
47 | COc1ccccc1C(=O)NCCC(=O)NCC(c1ccco1)N1CCCCC1 (centres undefined) | -8.25 | –
48 | O[C@H]1C[C@H](c2ccc(Cl)cc2)N(Cc2cccs2)C[C@@H]1n1cc(C2CC2)nn1 | – | 14.6 µM (active)
49 | Cc1cc(OCC(=O)NC2CCN(C)CC2)ccc1[N+](=O)[O-] | -1.1 | –
